Most compounds without a hit are left out; they make up all but 3.5% or so of the library.
FadD28 binding – inhibitors of FadD28 bisubstrate probe binding, primary screen, biochemical, fluorescence polarization, single point | 360,000 tested, 0.22% active | inhibition, % at 12.5 µM; in the data active = inhibition above about 8.5%, passing the limit was not always enough
Mtb UGM inh – M. tuberculosis UGM enzyme inhibitors, primary screen, biochemical, fluorescence polarization, single point | UDP-galactopyranose mutase (Mycobacterium tuberculosis (strain ATCC 25618 / H37Rv)), … | purified UGM, fluorescence polarization probe displacement | inhibition, % at 10 µM | 320,000 tested, 0.06% active; in the data active = inhibition above about 10%, passing the limit was not always enough
GDH-TPI counter – GDH-TPI coupling enzyme inhibitors, primary screen, artefact control for M. tuberculosis FBA inhibitor project, biochemical, absorbance, full deck; GDH-TPI coupled enzyme counterscreen, NADH absorbance; inhibition, % at 4.8 µM; 360,000 tested, 1.2% active; AID 588335, 2011; in the data active = inhibition above about 30%;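 also: 0% = DMSO wells and 100% = wells lacking the enzyme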
FBA Mtb inh – Mtb FBA enzyme inhibitors, primary screen, biochemical, fluorescence, strain H37Rv; Fructose-bisphosphate aldolase (Mycobacterium tuberculosis (strain ATCC 25618 / H37Rv)), …; purified M. tuberculosis FBA, fluorescence read-out; inhibition, % at 1 µM; 360,000 tested, 2.3% active; AID 588726, 2011; in the data active = inhibition above about 27%;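 also: 0% = vehicle and 100% = reference inhibitor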
Target sequence (P9WQA3 whole entry, looked up): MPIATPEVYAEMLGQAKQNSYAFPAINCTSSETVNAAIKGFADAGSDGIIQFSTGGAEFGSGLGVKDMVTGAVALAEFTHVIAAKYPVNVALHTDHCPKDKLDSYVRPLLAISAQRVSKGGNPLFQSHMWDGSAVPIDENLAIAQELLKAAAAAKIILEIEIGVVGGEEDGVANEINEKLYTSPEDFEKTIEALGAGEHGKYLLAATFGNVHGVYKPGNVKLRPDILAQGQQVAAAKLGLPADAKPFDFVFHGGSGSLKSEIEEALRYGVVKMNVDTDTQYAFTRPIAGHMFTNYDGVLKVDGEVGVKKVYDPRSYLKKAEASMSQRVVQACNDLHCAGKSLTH
Rv3671c inh – Rv3671c serine protease inhibitors, primary screen, biochemical, fluorescence polarization, M. tuberculosis H37Rv | inhibition, % at 5.96 µM | 320,000 tested, 0.048% active | AID 2606, 2010; in the data active = inhibition above about 38%;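 also: extracellular domain of Rv3671c used as enzyme; 0% = enzyme with DMSO and 100% = no enzyme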
Mtb hypoxia inh – PubChem AID 1159583; M. tuberculosis hypoxia-regulated fluorescent reporter, fluorescence; fluorescence inhibition, % (concentration not given with the values); 300,000 tested, 0.1% active; in the data active = fluorescence inhibition mostly above about 23%, no sharp cut-off; inactive = mostly below about 17%
Starred values were filed as active, the others as inactive; nt = no result shown; + = active, no number.

SMILES	FadD28 binding	Mtb UGM inh	GDH-TPI counter	FBA Mtb inh	Rv3671c inh	Mtb hypoxia inh
O=C(Nc1cccc2ccccc12)N1CCCN(c2c(Cl)cncc2Cl)CC1	-1	-2	-1	-18	-11	-1
COc1cccc(N2CCN(C(=O)c3cc4c(OC)c(OC)c(OC)cc4[nH]3)CC2)c1	-3	0	-8	1	-5	-15
COc1ccc(-c2oc3cccnc3c2C#CCO)cc1	-2	-1	32*	+	-8	2
COc1ccc(CNC(=O)CC(C)=NNC(=O)COc2ccccc2)cc1	nt	nt	nt	nt	nt	7
CCOc1ccc(C=NNc2ccccn2)cc1	nt	nt	nt	nt	nt	4
CCOc1cccc(C=NNC(=O)C2CCCC2)c1O	nt	nt	nt	nt	nt	9
COc1ccc(OC)c(C=NN(C)c2ccccc2)c1	nt	nt	nt	nt	nt	6
COc1ccc(-n2c(/C=C(\C)O)nc(=O)c3c(C)cc(C)nc32)cc1	1	0	59*	6	-7	-2
CC(C)CC(NC(=O)c1nc[nH]c1C(=O)NC(CC(C)C)C(=O)OC(C)(C)C)C(=O)OC(C)(C)C (stereo not given)	nt	nt	nt	nt	nt	1
CCOc1ccc2c3c(c(=O)oc2c1OCC)CCCC3	-7	1	4	12	3	nt
CC(=NNC(=O)Nc1ccccc1)c1ccc2ccccc2c1	nt	nt	nt	nt	nt	10
O=C(N/N=C/c1ccco1)c1cccc(NC(=O)c2ccccc2Cl)c1	-8	2	32*	-1	-12	nt
CC(CC(=O)N(C(C)C)C(C)C)=NNC(=O)COc1ccc(Cl)cc1Cl	nt	nt	nt	nt	nt	-2
NC(=O)c1cccc2c1-c1ccccc1/C2=N/NC(N)=S	0	-2	41*	-2	-2	nt
CC1(C)NC(=O)N(CC(O)COc2ccc(-c3ccc(C#N)cc3)cc2)C1=O (stereo not given)	0	1	-1	69*	-15	0
O=C(NNC(=S)NCc1ccco1)c1ccc(Cl)s1	3	2	31*	-2	-4	25
CC(C)CC(=O)O/N=C1\C(=O)N(Cc2ccc(Cl)cc2)c2ccc([N+](=O)[O-])cc21	nt	0	nt	nt	77*	nt
Cc1ccc(-c2cc(C(=O)N3CCOCC3)c3ccccc3n2)o1	0	2	22	120*	-6	11
O=C(O)CCn1c(CO)nc2ccccc21	-3	-1	5	1	5	7
Cc1ccc(/C=N/NC(=O)c2nnn(-c3nonc3N)c2CN(C)c2ccccc2)s1	-4	-2	34*	-1	-7	nt
O=c1oc2c(O)c(O)cc3c(=O)oc4c(O)c(O)cc1c4c23	14*	0	14	0	1	nt
O=C(NN=Cc1ccc(N(CCCl)CCCl)cc1)c1cc(=O)[nH]c(=O)[nH]1	-3	nt	50*	-3	nt	21
O=[N+]([O-])c1ccc(Cl)c(C=NN2CCN(Cc3ccccc3)CC2)c1	nt	nt	nt	nt	nt	7
N#C/C(=C\c1ccccn1)c1nc2ccccc2s1	-3	2	2	-1	-2	4
CC(C)Cn1cc(C(=O)N2CCC(C)CC2)c2c3ccccc3n(C)c2c1=O	1	1	9	26	-1	1
SMILES	FadD28 binding	Mtb UGM inh	GDH-TPI counter	FBA Mtb inh	Rv3671c inh	Mtb hypoxia inh
COCCN1C(=O)NC(c2cccc(C(F)(F)F)c2)C(C(C)=O)C1C (stereo not given)	nt	nt	nt	nt	nt	13
CC1CCC2C(=O)NC(Cc3ccccc3)C(=O)N2C1c1ccccc1 (stereo not given)	nt	nt	nt	nt	nt	20
COc1cccc(Nc2ncc(C(=O)O)c3ccccc23)c1	-3	1	36*	-4	-11	nt
CCCOc1ccc(C=NNc2cc(N3CCOCC3)ncn2)c(O)c1	nt	nt	nt	nt	nt	15
COCCNC(=O)c1cc2c3ccccc3n(C)c2s1	0	-2	47*	3	2	7
COC(=O)CNC(=O)COC(=O)c1ccc(OC)c([N+](=O)[O-])c1	-2	-3	8	-1	2	5
